Compound activity: PubChem BioAssay, Broad Institute
In the library only some 6.7% were active in any assay of this set; here they are far more common.
C diff growth: C. difficile growth inhibition; Clostridium difficile clinical isolate growth, OD600, 24 h; stronger effect = lower value; growth activity, negative = inhibition, % at 16 µg/mL (by protocol); 86,000 tested, 0.25% active;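 active = mean growth activity at or below -80% and every replicate also at or below -80%; inconclusive = mean at or below -80% but some replicate above -80%; inactive = mean growth activity above -80%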;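 note: 0% = DMSO wells and -100% = levofloxacin 16 µg/mL wells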
Pf Dd2 growth: P. falciparum Dd2 growth inhibition | SYBR Green, 72 h; stronger effect = lower value | activity change, % at 10 µM | 94,000 tested, 2.3% active | AID 1159554; in the data active = activity change below about -80%; inconclusive = no clear call, values can overlap the other calls
T cruzi growth-1: T. cruzi proliferation inhibition. 77,000 tested, 5.9% active. T. cruzi beta-gal in NIH3T3, GalScreen luminescence, 90 h. AID 624255. inhibition, % at 8.34 µM;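 active = mean inhibition above about 93%, with at least 55% of replicates each passing it, limit read from the data, passing the limit was not always enough; inconclusive = only one of those two conditions holds; inactive = neither condition holds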
T cruzi growth-2: inhibitors of T. cruzi proliferation | shares compounds with T cruzi growth-1 | inhibition, % at 8.35 µM | T. cruzi beta-gal in NIH3T3, GalScreen luminescence, 90 h | AID 651739 | 5,600 tested, 72% active;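 active = mean replicate inhibition above about 95% and at least 55% of replicates individually reaching it, limit read from the data; inconclusive = only one of the two criteria is met; inactive = neither criterion is met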
T cruzi growth-3: inhibitors of T. cruzi proliferation; shares compounds with T cruzi growth-1; T. cruzi beta-gal in NIH3T3, GalScreen luminescence, 90 h; inhibition, % at 2.09 µM; 5,600 tested, 21% active;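 active = mean inhibition above about 95%, with at least 55% of replicates also reaching it, limit read from the data; inconclusive = meets just one of the two conditions; inactive = meets neither condition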;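 note: plate controls were neutral control median for no effect and positive control median for full effect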
3T3 cytotox: NIH/3T3 (mouse) viability loss | cytotoxicity (signal decrease), % at 8.35 µM | shares compounds with T cruzi growth-1 | AID 651742 | 5,600 tested, 14% active | NIH/3T3 viability, CellTiter-Glo ATP luminescence, 90 h;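 active = mean signal decrease across replicates above about 35% based on untreated-well scatter, with enough replicates individually passing, limit read from the data; inconclusive = no rule stated though some were filed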;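 note: 0% = median of neutral control wells and 100% = median of positive control wells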
NIH3T3 tox 2: kills mouse NIH/3T3 fibroblasts. inhibition, % at 24.9 µM. NIH/3T3 viability, CellTiter-Glo ATP luminescence, 90 h. shares compounds with T cruzi growth-1. 5,600 tested, 56% active;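 active = mean loss of cell viability signal at or above a set limit, and enough replicates individually reaching it; inconclusive = meets only the mean limit or only the replicate share; inactive = meets neither condition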;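 note: 0% = median of neutral control wells and 100% = median of positive control wells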
Starred values were filed as active, the others as inactive; ? = inconclusive; nt = no result shown.

SMILES	C diff growth	Pf Dd2 growth	T cruzi growth-1	T cruzi growth-2	T cruzi growth-3	3T3 cytotox	NIH3T3 tox 2
C[C@@H]1CCCCO[C@H](CN(C)Cc2ccc3c(c2)OCO3)[C@H](C)CN([C@H](C)CO)C(=O)c2cc(NC(=O)Nc3ccc(C(F)(F)F)cc3)ccc2O1	-10	?	?	96*	116*	?	95*
C[C@@H]1CN([C@@H](C)CO)C(=O)c2cc(NS(=O)(=O)c3ccc(F)cc3)ccc2O[C@@H](C)CCCCO[C@H]1CN(C)C(=O)Nc1cccc2ccccc12	-8	-86*	100*	108*	33	-21	-16
C[C@@H]1CCCCO[C@H](CN(C)Cc2ccncc2)[C@H](C)CN([C@@H](C)CO)C(=O)c2cc(NC(=O)Nc3cccc4ccccc34)ccc2O1	-8	-19	74	nt	nt	nt	nt
CC(C)NC(=O)N(C)C[C@@H]1Oc2ncc(C#Cc3ccncc3)cc2C(=O)N([C@@H](C)CO)C[C@H]1C	2	-1	-14	nt	nt	nt	nt
CO[C@@H]1CN(C)C(=O)c2ccc(NC(C)=O)cc2OC[C@H](C)N(C(=O)CN2CCOCC2)C[C@@H]1C	1	30	-477	nt	nt	nt	nt
C[C@@H]1CN([C@H](C)CO)S(=O)(=O)c2ccc(C#CC3CCCC3)cc2O[C@@H]1CN(C)S(C)(=O)=O	nt	35	110	nt	nt	nt	nt
CN1C(=O)c2cc(NC(=O)NC3CCCC3)ccc2OC[C@@H]2O[C@@H](CC(=O)NC3CCC3)CC[C@@H]21	0	13	16	nt	nt	nt	nt
CCCC#Cc1ccc2c(c1)O[C@H](CN(C)C(=O)C1CC1)[C@@H](C)CN([C@H](C)CO)S2(=O)=O	3	-27	72	nt	nt	nt	nt
C[C@@H]1CN([C@H](C)CO)S(=O)(=O)c2ccc(Br)cc2O[C@H]1CN(C)S(=O)(=O)c1ccc(F)cc1	5	-29	97*	113*	38	24	61*
COc1ccc(CN(C)C[C@@H]2Oc3ccc(NC(=O)C4CC4)cc3CC(=O)N([C@H](C)CO)C[C@@H]2C)cc1	-11	-6	56	nt	nt	nt	nt
C[C@@H]1CCCCO[C@H](CN(C)Cc2ccncc2)[C@H](C)CN([C@@H](C)CO)C(=O)c2cc(NS(C)(=O)=O)ccc2O1	0	31	104*	19	-11	-20	-2
CC(C)C#Cc1ccc([C@@H]2[C@@H](CO)N3CCCCN(S(=O)(=O)Cc4ccccc4)C[C@@H]23)cc1	8	-17	101*	105*	84	37*	104*
Cc1noc(C)c1NC(=O)Nc1ccc2c(c1)C(=O)N([C@H](C)CO)C[C@@H](C)[C@H](CN(C)S(=O)(=O)c1cccs1)O2	nt	2	6	nt	nt	nt	nt
OC[C@H]1[C@H](c2ccc(Br)cc2)[C@@H]2CN(Cc3ccccn3)CCCCN12	-1	-12	109*	?	55	3	3
C[C@@H]1CN([C@H](C)CO)C(=O)c2cc(NC(=O)NC3CCCCC3)ccc2O[C@@H](C)CCCCO[C@@H]1CN(C)C(=O)C1CCCCC1	5	-70	-17	nt	nt	nt	nt
Cc1ccccc1S(=O)(=O)N1CC[C@@H]2[C@@H](CO)Nc3ccc(-c4ccccc4F)cc3[C@@H]21	7	-13	119*	102*	85	39*	104*
COc1ccc(S(=O)(=O)Nc2ccc3c(c2)C(=O)N([C@@H](C)CO)C[C@@H](C)[C@@H](CN(C)C(=O)Cc2ccccc2)OCCCC[C@@H](C)O3)cc1	-3	-37	84	nt	nt	nt	nt
COc1ccccc1CNC(=O)C[C@H]1C[C@@H]2c3cc(NC(=O)CC4CC4)ccc3O[C@@H]2[C@H](CO)O1	1	0	-20	nt	nt	nt	nt
C[C@@H]1CCCCO[C@@H](CN(C)Cc2ccccc2)[C@H](C)CN([C@H](C)CO)C(=O)c2cc(NC(=O)c3ccncc3)ccc2O1	nt	-41	?	61	38	-8	-7
C/C=C/c1ccc([C@@H]2[C@@H](CO)N(C(C)=O)C23CN(C(=O)c2ccccc2)C3)cc1	-1	-35	nt	nt	nt	nt	nt
C[C@H](CO)N1C[C@H](C)[C@H](CN(C)C(=O)NC2CCCCC2)Oc2cc(/C=C/c3ccccc3)ccc2S1(=O)=O	8	-33	nt	nt	nt	nt	nt
C[C@@H]1CCCCO[C@@H](CN(C)C(=O)Nc2ccccc2)[C@H](C)CN([C@@H](C)CO)C(=O)c2cc(NC(=O)Nc3ccc4c(c3)OCO4)ccc2O1	5	13	33	nt	nt	nt	nt
COc1ccc(S(=O)(=O)N(C)C[C@@H]2Oc3ccc(N(C)C)cc3C(=O)N([C@@H](C)CO)C[C@H]2C)cc1	1	-3	27	nt	nt	nt	nt
CS(=O)(=O)Nc1ccc2c(c1)[C@H]1C[C@H](CC(=O)NCc3ccc(-c4ccccc4)cc3)O[C@@H](CO)[C@H]1O2	-2	-7	-19	nt	nt	nt	nt
Cc1ccc(S(=O)(=O)NCC[C@@H]2CC[C@@H](NC(=O)c3ccccn3)[C@@H](CO)O2)cc1	-3	1	50	nt	nt	nt	nt
SMILES	C diff growth	Pf Dd2 growth	T cruzi growth-1	T cruzi growth-2	T cruzi growth-3	3T3 cytotox	NIH3T3 tox 2
CCCNC(=O)N(C)C[C@@H]1Oc2ncc(/C=C/c3ccccc3)cc2C(=O)N([C@@H](C)CO)C[C@H]1C	10	-26	103*	98*	36	-4	4
CN(C)C(=O)c1cccc(-c2ccc3c(c2)[C@H]2[C@H](CCN2C(=O)C2CCOCC2)[C@H](CO)N3)c1	5	8	92	nt	nt	nt	nt
C[C@@H]1CN([C@@H](C)CO)S(=O)(=O)c2ccc(C3=CCCC3)cc2O[C@@H]1CN(C)C(=O)C1CCOCC1	-3	-1	65	nt	nt	nt	nt
C[C@@H]1CCCCO[C@@H](CN(C)C(=O)Nc2ccc(F)cc2)[C@H](C)CN([C@H](C)CO)C(=O)c2cc(NC(=O)Nc3ccc(F)cc3)ccc2O1	nt	-27	nt	nt	nt	nt	nt
CCN1[C@@H]2c3ccc(-c4cccc(F)c4)c(=O)n3C[C@@H]2[C@@H](CO)[C@@H]1C(=O)N[C@@H](C)c1ccccc1	2	-11	102*	25	30	1	25*
CO[C@@H]1CN(C)C(=O)c2cc(NS(=O)(=O)c3cccc(C)c3)ccc2OC[C@@H](C)N(C(=O)Cc2cccnc2)C[C@H]1C	nt	15	nt	nt	nt	nt	nt
C[C@@H]1CCCCO[C@H](CN(C)S(=O)(=O)c2ccccc2)[C@H](C)CN([C@@H](C)CO)C(=O)c2cc(NC(=O)c3ccccc3)ccc2O1	nt	-56	34	nt	nt	nt	nt
COC(=O)C[C@@H]1CC[C@H]2[C@H](COc3ccc(NC(=O)c4ccc(F)cc4)cc3C(=O)N2C)O1	0	6	15	nt	nt	nt	nt
C[C@@H]1CN([C@H](C)CO)C(=O)CCCn2cc(nn2)CO[C@H]1CN(C)C(=O)Nc1ccc(N2CCN(C)CC2)cc1	3	-5	-33	nt	nt	nt	nt
C[C@@H]1CN([C@@H](C)CO)C(=O)c2cc(NC(=O)Nc3ccc(F)cc3)ccc2O[C@@H](C)CCCCO[C@@H]1CN(C)CC1CCCCC1	1	?	117*	99*	43	?	103*
C[C@H](CO)N1C[C@H](C)[C@H](CN(C)C(=O)Nc2cccc3ccccc23)OCCCC[C@H](C)Oc2ccc(N(C)C)cc2C1=O	-12	-59	59	nt	nt	nt	nt
